Structures can show the parent of a compound that is named as a salt.
Assays:
Experiment in all cases: cell viability of combination (% of vehicle); higher = less cytotoxic
Settings in all cases: 1 µM; 72 h; partner dose: 10 nM
HCI01 = system: HCI01 (cells of a triple-negative basal-like breast cancer xenograft)
Experimental: (§1)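 PDX cells were treated for 72 h with each drug at 1 µM plus carfilzomib (10 nM; 100 nM for WHIM2). Luciferase viability is expressed as percent of vehicle.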

UCD52 = system: UCD52 (cells of a triple-negative basal-like breast cancer xenograft)
Experimental: as §1

WHIM30 = system: WHIM30 (cells of a triple-negative basal-like breast cancer xenograft)
Experimental: as §1

SMILES | cell viability of combination (HCI01) | cell viability of combination (UCD52) | cell viability of combination (WHIM30)
Oc1c(Cl)cc(Cl)c2cccnc12 [Chloroxine] + CC(C)C[C@H](NC(=O)[C@H](CCc1ccccc1)NC(=O)CN1CCOCC1)C(=O)N[C@@H](Cc1ccccc1)C(=O)N[C@@H](CC(C)C)C(=O)[C@@]1(C)CO1 [Carfilzomib] | 79.4 | 62.4 | –
Cc1ccc(NC(=O)c2ccc(CN3CCN(C)CC3)cc2)cc1Nc1nc(-c2cccnc2)cs1 [Masitinib (AB1010)] + CC(C)C[C@H](NC(=O)[C@H](CCc1ccccc1)NC(=O)CN1CCOCC1)C(=O)N[C@@H](Cc1ccccc1)C(=O)N[C@@H](CC(C)C)C(=O)[C@@]1(C)CO1 [Carfilzomib] | 86.3 | 69.6 | –
CN(C)CC=CC(=O)Nc1cc2c(Nc3ccc(F)c(Cl)c3)ncnc2cc1OC1CCOC1.O=C(O)C=CC(=O)O.O=C(O)C=CC(=O)O (configuration not stated) [Afatinib dimaleate] + CC(C)C[C@H](NC(=O)[C@H](CCc1ccccc1)NC(=O)CN1CCOCC1)C(=O)N[C@@H](Cc1ccccc1)C(=O)N[C@@H](CC(C)C)C(=O)[C@@]1(C)CO1 [Carfilzomib] | 86.1 | 26.6 | –
CCOC(=O)C1=C(COCCN)NC(C)=C(C(=O)OC)C1c1ccccc1Cl.O=S(=O)(O)c1ccccc1 (configuration not stated) [Amlodipine Besylate] + CC(C)C[C@H](NC(=O)[C@H](CCc1ccccc1)NC(=O)CN1CCOCC1)C(=O)N[C@@H](Cc1ccccc1)C(=O)N[C@@H](CC(C)C)C(=O)[C@@]1(C)CO1 [Carfilzomib] | 97.1 | 64.8 | –
COc1ccccc1OCCNCC(O)COc1cccc2[nH]c3ccccc3c12 (configuration not stated) [Carvedilol] + CC(C)C[C@H](NC(=O)[C@H](CCc1ccccc1)NC(=O)CN1CCOCC1)C(=O)N[C@@H](Cc1ccccc1)C(=O)N[C@@H](CC(C)C)C(=O)[C@@]1(C)CO1 [Carfilzomib] | 76.8 | 61.4 | –
Clc1ccc(COC(Cn2ccnc2)c2ccc(Cl)cc2Cl)c(Cl)c1.O=[N+]([O-])O (configuration not stated) [Miconazole Nitrate] + CC(C)C[C@H](NC(=O)[C@H](CCc1ccccc1)NC(=O)CN1CCOCC1)C(=O)N[C@@H](Cc1ccccc1)C(=O)N[C@@H](CC(C)C)C(=O)[C@@]1(C)CO1 [Carfilzomib] | 87.1 | 59.3 | –
CCCCc1oc2ccc(NS(C)(=O)=O)cc2c1C(=O)c1ccc(OCCCN(CCCC)CCCC)cc1.Cl [Dronedarone HCl] + CC(C)C[C@H](NC(=O)[C@H](CCc1ccccc1)NC(=O)CN1CCOCC1)C(=O)N[C@@H](Cc1ccccc1)C(=O)N[C@@H](CC(C)C)C(=O)[C@@]1(C)CO1 [Carfilzomib] | 92.3 | 59.9 | –
CC(=O)c1cc2c(o1)C(=O)c1ccccc1C2=O [Napabucasin] + CC(C)C[C@H](NC(=O)[C@H](CCc1ccccc1)NC(=O)CN1CCOCC1)C(=O)N[C@@H](Cc1ccccc1)C(=O)N[C@@H](CC(C)C)C(=O)[C@@]1(C)CO1 [Carfilzomib] | 22.6 | 15.7 | –
CCN(CC)CCNC(=O)c1c(C)[nH]c(C=C2C(=O)Nc3ccc(F)cc32)c1C [Sunitinib] + CC(C)C[C@H](NC(=O)[C@H](CCc1ccccc1)NC(=O)CN1CCOCC1)C(=O)N[C@@H](Cc1ccccc1)C(=O)N[C@@H](CC(C)C)C(=O)[C@@]1(C)CO1 [Carfilzomib] | 66 | 59.3 | –
COc1cc(Nc2c(C#N)cnc3cc(OCCCN4CCN(C)CC4)c(OC)cc23)c(Cl)cc1Cl [Bosutinib (SKI-606)] + CC(C)C[C@H](NC(=O)[C@H](CCc1ccccc1)NC(=O)CN1CCOCC1)C(=O)N[C@@H](Cc1ccccc1)C(=O)N[C@@H](CC(C)C)C(=O)[C@@]1(C)CO1 [Carfilzomib] | 70.1 | 35.3 | –
CC(C)C(=O)OCC(=O)[C@@]12O[C@H](C3CCCCC3)O[C@@H]1C[C@H]1[C@@H]3CCC4=CC(=O)C=C[C@]4(C)[C@H]3[C@@H](O)C[C@@]12C [Ciclesonide] + CC(C)C[C@H](NC(=O)[C@H](CCc1ccccc1)NC(=O)CN1CCOCC1)C(=O)N[C@@H](Cc1ccccc1)C(=O)N[C@@H](CC(C)C)C(=O)[C@@]1(C)CO1 [Carfilzomib] | 108 | 88.6 | –
CCN(CC)CCNC(=O)c1c(C)[nH]c(C=C2C(=O)Nc3ccc(F)cc32)c1C.O=C(O)CC(O)C(=O)O [Sunitinib malate] + CC(C)C[C@H](NC(=O)[C@H](CCc1ccccc1)NC(=O)CN1CCOCC1)C(=O)N[C@@H](Cc1ccccc1)C(=O)N[C@@H](CC(C)C)C(=O)[C@@]1(C)CO1 [Carfilzomib] | 67.2 | 61.5 | –
CC(C)c1nc(CN(C)C(=O)NC(C(=O)NC(Cc2ccccc2)CC(O)C(Cc2ccccc2)NC(=O)OCc2cncs2)C(C)C)cs1 (configuration not stated) [Ritonavir] + CC(C)C[C@H](NC(=O)[C@H](CCc1ccccc1)NC(=O)CN1CCOCC1)C(=O)N[C@@H](Cc1ccccc1)C(=O)N[C@@H](CC(C)C)C(=O)[C@@]1(C)CO1 [Carfilzomib] | 73 | 65.6 | 27.3
Cc1cn(-c2cc(NC(=O)c3ccc(C)c(Nc4nccc(-c5cccnc5)n4)c3)cc(C(F)(F)F)c2)cn1 [Nilotinib(AMN-107)] + CC(C)C[C@H](NC(=O)[C@H](CCc1ccccc1)NC(=O)CN1CCOCC1)C(=O)N[C@@H](Cc1ccccc1)C(=O)N[C@@H](CC(C)C)C(=O)[C@@]1(C)CO1 [Carfilzomib] | 69.1 | 45.7 | –
COc1nc2ccc(Br)cc2cc1[C@@H](c1ccccc1)[C@@](O)(CCN(C)C)c1cccc2ccccc12 [Bedaquiline fumarate] + CC(C)C[C@H](NC(=O)[C@H](CCc1ccccc1)NC(=O)CN1CCOCC1)C(=O)N[C@@H](Cc1ccccc1)C(=O)N[C@@H](CC(C)C)C(=O)[C@@]1(C)CO1 [Carfilzomib] | 77.1 | 68.8 | 22.5
CO[C@H]1C[C@@H]2CC[C@@H](C)[C@@](O)(O2)C(=O)C(=O)N2CCCC[C@H]2C(=O)O[C@H]([C@H](C)C[C@@H]2CC[C@@H](OC(=O)C(C)(CO)CO)[C@H](OC)C2)CC(=O)[C@H](C)/C=C(\C)[C@@H](O)[C@@H](OC)C(=O)[C@H](C)C[C@H](C)/C=C/C=C/C=C/1C [Temsirolimus] + CC(C)C[C@H](NC(=O)[C@H](CCc1ccccc1)NC(=O)CN1CCOCC1)C(=O)N[C@@H](Cc1ccccc1)C(=O)N[C@@H](CC(C)C)C(=O)[C@@]1(C)CO1 [Carfilzomib] | 72.4 | 49.5 | –
CNC(=O)c1cc(Oc2ccc(NC(=O)Nc3ccc(Cl)c(C(F)(F)F)c3)c(F)c2)ccn1 [Regorafenib] + CC(C)C[C@H](NC(=O)[C@H](CCc1ccccc1)NC(=O)CN1CCOCC1)C(=O)N[C@@H](Cc1ccccc1)C(=O)N[C@@H](CC(C)C)C(=O)[C@@]1(C)CO1 [Carfilzomib] | 74.6 | 58.6 | –
COC(=O)C1=C(C)NC(C)=C(C(=O)OCCN(C)Cc2ccccc2)C1c1cccc([N+](=O)[O-])c1.Cl (configuration not stated) [Nicardipine HCl] + CC(C)C[C@H](NC(=O)[C@H](CCc1ccccc1)NC(=O)CN1CCOCC1)C(=O)N[C@@H](Cc1ccccc1)C(=O)N[C@@H](CC(C)C)C(=O)[C@@]1(C)CO1 [Carfilzomib] | 115 | 52 | 13.8
Cn1cnc2c(F)c(Nc3ccc(Br)cc3F)c(C(=O)NOCCO)cc21 + CC(C)C[C@H](NC(=O)[C@H](CCc1ccccc1)NC(=O)CN1CCOCC1)C(=O)N[C@@H](Cc1ccccc1)C(=O)N[C@@H](CC(C)C)C(=O)[C@@]1(C)CO1 [Carfilzomib] | 67.1 | 50.1 | –
CC(C)c1nc(N(C)S(C)(=O)=O)nc(-c2ccc(F)cc2)c1C=CC(O)CC(O)CC(=O)[O-].CC(C)c1nc(N(C)S(C)(=O)=O)nc(-c2ccc(F)cc2)c1C=CC(O)CC(O)CC(=O)[O-].[Ca+2] (configuration not stated) [Rosuvastatin Calcium] + CC(C)C[C@H](NC(=O)[C@H](CCc1ccccc1)NC(=O)CN1CCOCC1)C(=O)N[C@@H](Cc1ccccc1)C(=O)N[C@@H](CC(C)C)C(=O)[C@@]1(C)CO1 [Carfilzomib] | 80.8 | 67.7 | 19.6
CC(C)(C)Cn1c(N)nc2ccc(-c3[nH]c(C(C)(C)C)nc3-c3ccc(F)cc3)nc21.CS(=O)(=O)O.CS(=O)(=O)O + CC(C)C[C@H](NC(=O)[C@H](CCc1ccccc1)NC(=O)CN1CCOCC1)C(=O)N[C@@H](Cc1ccccc1)C(=O)N[C@@H](CC(C)C)C(=O)[C@@]1(C)CO1 [Carfilzomib] | 61.9 | 29.3 | 14.4
Cc1nc(Nc2ncc(C(=O)Nc3c(C)cccc3Cl)s2)cc(N2CCN(CCO)CC2)n1 + CC(C)C[C@H](NC(=O)[C@H](CCc1ccccc1)NC(=O)CN1CCOCC1)C(=O)N[C@@H](Cc1ccccc1)C(=O)N[C@@H](CC(C)C)C(=O)[C@@]1(C)CO1 [Carfilzomib] | 61.3 | 32.4 | –
CC(C)Nc1cc(-c2c[nH]c(C(=O)NC(CO)c3cccc(Cl)c3)c2)c(Cl)cn1 (configuration not stated) + CC(C)C[C@H](NC(=O)[C@H](CCc1ccccc1)NC(=O)CN1CCOCC1)C(=O)N[C@@H](Cc1ccccc1)C(=O)N[C@@H](CC(C)C)C(=O)[C@@]1(C)CO1 [Carfilzomib] | 94 | 48.9 | 21.7

— the supplement of paper PMC6992640
